# Measurements from PMC7862700, “An all-to-all approach to the identification of sequence-specific readers for epigenetic DNA modifications on cytosine”.
# How the values were obtained:
# Test in all cases: DAPPL (digital affinity profiling via proximity ligation, sequencing); 10 mM Tris-HCl pH 7.5, 50 mM NaCl, 1 mM DTT, 4% glycerol, room temperature, 30 min; GST-TFs on glutathione beads, 16-mer random dsDNA library, 0.1% formaldehyde crosslink after washing; high values mean tight binding
# [1] = molecular target: T1, FEV (Homo sapiens, UniProt Q99581 1-238); conditions: protein: recombinant; tags: N-terminal GST; dsDNA, one strand shown
# T1 sequence: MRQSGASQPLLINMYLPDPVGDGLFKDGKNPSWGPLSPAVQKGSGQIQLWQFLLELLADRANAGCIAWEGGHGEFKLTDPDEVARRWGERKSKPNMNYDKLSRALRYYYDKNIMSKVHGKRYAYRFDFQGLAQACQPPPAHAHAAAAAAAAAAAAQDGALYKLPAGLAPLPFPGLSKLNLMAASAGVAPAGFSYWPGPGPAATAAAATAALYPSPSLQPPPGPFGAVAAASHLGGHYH
# Outline: (§1)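 Human transcription factors were made in yeast as GST fusions, captured on glutathione beads and barcoded with DNA. With a tag-only sample included, the pool was incubated with 200 nmole of a random double-stranded 16-mer DNA library in Tris/NaCl/DTT/glycerol buffer at room temperature for 30 min, then crosslinked with 0.1% formaldehyde after washing, ligated by proximity, amplified and sequenced. For binding signal, each hexamer's read frequency for a factor is divided by its frequency for the tag-only sample.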
# [2] = molecular target: ETV5 (Homo sapiens, UniProt P41161 1-510); conditions: protein: recombinant; tags: N-terminal GST; dsDNA, one strand shown
# Outline: as §1
# [3] = molecular target: HSF1 (Homo sapiens, UniProt Q00613 1-529); conditions: protein: recombinant; tags: N-terminal GST; chain copies: 3; dsDNA, one strand shown
# Outline: as §1
# [4] = molecular target: T2, SPIC (Homo sapiens, UniProt Q8N5J4 1-248); conditions: protein: recombinant; tags: N-terminal GST; dsDNA, one strand shown
# T2 sequence: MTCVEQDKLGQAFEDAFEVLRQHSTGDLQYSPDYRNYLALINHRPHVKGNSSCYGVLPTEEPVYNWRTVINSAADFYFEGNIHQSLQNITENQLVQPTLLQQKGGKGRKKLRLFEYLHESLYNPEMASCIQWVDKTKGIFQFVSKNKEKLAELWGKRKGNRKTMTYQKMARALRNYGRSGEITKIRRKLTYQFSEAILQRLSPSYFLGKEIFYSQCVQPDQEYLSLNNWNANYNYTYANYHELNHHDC
# Outline: as §1
# [5] = molecular target: ELF4 (Homo sapiens, UniProt Q99607 1-663); conditions: protein: recombinant; tags: N-terminal GST; dsDNA, one strand shown
# Outline: as §1
# [6] = molecular target: T3, ELK4 (Homo sapiens, UniProt P28324-2 1-405); conditions: protein: recombinant; tags: N-terminal GST; dsDNA, one strand shown
# T3 sequence: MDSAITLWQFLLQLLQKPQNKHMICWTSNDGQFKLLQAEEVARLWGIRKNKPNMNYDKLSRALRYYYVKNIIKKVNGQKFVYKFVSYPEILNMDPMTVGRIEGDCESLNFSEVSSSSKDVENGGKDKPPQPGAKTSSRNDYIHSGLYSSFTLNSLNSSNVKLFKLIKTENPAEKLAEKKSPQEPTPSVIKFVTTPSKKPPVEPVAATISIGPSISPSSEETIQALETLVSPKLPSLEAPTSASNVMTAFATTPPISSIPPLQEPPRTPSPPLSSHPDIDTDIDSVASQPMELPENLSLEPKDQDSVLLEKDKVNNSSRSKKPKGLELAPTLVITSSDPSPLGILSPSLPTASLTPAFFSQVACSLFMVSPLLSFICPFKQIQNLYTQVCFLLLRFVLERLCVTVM
# Outline: as §1
# [7] = molecular target: T4, ETV2 (Homo sapiens, UniProt O00321 1-342); conditions: protein: recombinant; tags: N-terminal GST; dsDNA, one strand shown
# T4 sequence: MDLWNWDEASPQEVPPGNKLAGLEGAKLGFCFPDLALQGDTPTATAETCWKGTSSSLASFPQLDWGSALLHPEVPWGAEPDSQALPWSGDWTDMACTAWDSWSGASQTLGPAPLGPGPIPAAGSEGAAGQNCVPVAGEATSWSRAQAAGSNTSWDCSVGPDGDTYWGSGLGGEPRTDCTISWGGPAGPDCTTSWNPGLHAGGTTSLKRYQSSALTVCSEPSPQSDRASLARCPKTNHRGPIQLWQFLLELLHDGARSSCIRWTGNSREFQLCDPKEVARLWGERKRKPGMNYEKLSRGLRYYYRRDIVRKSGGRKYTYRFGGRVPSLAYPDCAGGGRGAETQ
# Outline: as §1
# [8] = molecular target: T5, ELF3 (Homo sapiens, UniProt P78545 1-371); conditions: protein: recombinant; tags: N-terminal GST; dsDNA, one strand shown
# T5 sequence: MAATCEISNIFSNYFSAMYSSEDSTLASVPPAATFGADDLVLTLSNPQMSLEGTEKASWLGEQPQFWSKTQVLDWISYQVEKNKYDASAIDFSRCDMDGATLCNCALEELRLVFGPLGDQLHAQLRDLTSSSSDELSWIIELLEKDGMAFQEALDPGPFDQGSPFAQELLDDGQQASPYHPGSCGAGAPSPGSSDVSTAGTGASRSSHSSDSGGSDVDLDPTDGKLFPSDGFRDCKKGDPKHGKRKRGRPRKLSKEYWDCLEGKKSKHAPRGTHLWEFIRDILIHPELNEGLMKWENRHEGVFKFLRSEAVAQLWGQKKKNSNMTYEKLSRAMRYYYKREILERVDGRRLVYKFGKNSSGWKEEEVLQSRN
# Outline: as §1
# [9] = molecular target: CRX (Homo sapiens, UniProt O43186 1-299); conditions: protein: recombinant; tags: N-terminal GST; dsDNA, one strand shown
# Outline: as §1
# [10] = molecular target: ETV1 (Homo sapiens, UniProt P50549 1-477); conditions: protein: recombinant; tags: N-terminal GST; dsDNA, one strand shown
# Outline: as §1
# [11] = molecular target: T6, ERF (Homo sapiens, UniProt P50548 1-548); conditions: protein: recombinant; tags: N-terminal GST; dsDNA, one strand shown
# T6 sequence: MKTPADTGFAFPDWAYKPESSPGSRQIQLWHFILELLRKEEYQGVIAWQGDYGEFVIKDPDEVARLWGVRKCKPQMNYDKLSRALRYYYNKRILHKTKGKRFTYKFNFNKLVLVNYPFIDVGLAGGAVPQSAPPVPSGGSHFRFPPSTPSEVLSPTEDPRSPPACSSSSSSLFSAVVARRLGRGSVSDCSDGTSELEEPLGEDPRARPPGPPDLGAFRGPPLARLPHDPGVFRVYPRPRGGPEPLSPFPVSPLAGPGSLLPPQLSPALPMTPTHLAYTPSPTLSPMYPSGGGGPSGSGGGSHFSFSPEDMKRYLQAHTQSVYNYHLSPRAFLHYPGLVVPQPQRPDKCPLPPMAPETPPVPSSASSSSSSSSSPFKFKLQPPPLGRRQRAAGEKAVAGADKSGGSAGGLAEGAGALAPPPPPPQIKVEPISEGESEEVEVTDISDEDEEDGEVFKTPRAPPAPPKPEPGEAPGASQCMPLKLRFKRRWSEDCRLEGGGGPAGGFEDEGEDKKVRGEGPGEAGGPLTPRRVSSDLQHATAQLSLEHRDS
# Outline: as §1
# [12] = molecular target: T7, ETV3L (Homo sapiens, UniProt Q6ZN32 1-361); conditions: protein: recombinant; tags: N-terminal GST; dsDNA, one strand shown
# T7 sequence: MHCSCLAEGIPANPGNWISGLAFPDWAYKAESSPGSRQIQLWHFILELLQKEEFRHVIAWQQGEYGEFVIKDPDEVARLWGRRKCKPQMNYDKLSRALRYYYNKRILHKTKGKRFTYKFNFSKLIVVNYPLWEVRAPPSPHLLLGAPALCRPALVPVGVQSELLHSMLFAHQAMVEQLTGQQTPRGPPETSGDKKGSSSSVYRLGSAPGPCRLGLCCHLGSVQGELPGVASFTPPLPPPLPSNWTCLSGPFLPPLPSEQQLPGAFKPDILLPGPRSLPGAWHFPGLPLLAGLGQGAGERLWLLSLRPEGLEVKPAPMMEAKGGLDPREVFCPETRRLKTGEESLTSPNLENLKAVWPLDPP
# Outline: as §1
# [13] = molecular target: T8, ETS2 (Homo sapiens, UniProt P15036 1-469); conditions: protein: recombinant; tags: N-terminal GST; dsDNA, one strand shown
# T8 sequence: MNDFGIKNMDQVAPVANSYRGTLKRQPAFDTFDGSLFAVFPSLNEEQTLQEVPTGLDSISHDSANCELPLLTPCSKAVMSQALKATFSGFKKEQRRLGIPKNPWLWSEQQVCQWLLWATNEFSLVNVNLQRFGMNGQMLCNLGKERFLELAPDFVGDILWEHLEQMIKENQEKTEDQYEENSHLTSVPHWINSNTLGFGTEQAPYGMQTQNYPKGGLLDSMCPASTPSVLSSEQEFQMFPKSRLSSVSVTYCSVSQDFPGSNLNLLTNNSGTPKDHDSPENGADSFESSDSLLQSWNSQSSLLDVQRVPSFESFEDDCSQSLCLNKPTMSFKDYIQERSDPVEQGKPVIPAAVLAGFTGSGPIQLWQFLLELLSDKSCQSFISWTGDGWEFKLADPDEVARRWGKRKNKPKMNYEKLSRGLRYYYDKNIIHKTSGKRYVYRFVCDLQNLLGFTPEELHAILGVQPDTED
# Outline: as §1
# [14] = molecular target: T9, SPDEF (Homo sapiens, UniProt O95238 1-335); conditions: protein: recombinant; tags: N-terminal GST; dsDNA, one strand shown
# T9 sequence: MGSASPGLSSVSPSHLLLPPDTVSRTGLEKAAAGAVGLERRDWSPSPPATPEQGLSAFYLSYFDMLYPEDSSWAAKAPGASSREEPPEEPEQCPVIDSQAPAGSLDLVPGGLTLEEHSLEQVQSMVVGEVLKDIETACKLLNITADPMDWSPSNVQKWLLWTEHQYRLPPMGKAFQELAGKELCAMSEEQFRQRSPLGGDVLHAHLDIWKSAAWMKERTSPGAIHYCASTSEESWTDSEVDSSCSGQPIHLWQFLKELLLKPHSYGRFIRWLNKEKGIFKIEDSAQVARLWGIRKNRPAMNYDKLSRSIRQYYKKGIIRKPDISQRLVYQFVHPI
# Outline: as §1
# [15] = molecular target: T10, ETV7 (Homo sapiens, UniProt Q9Y603 1-341); conditions: protein: recombinant; tags: N-terminal GST; dsDNA, one strand shown
# T10 sequence: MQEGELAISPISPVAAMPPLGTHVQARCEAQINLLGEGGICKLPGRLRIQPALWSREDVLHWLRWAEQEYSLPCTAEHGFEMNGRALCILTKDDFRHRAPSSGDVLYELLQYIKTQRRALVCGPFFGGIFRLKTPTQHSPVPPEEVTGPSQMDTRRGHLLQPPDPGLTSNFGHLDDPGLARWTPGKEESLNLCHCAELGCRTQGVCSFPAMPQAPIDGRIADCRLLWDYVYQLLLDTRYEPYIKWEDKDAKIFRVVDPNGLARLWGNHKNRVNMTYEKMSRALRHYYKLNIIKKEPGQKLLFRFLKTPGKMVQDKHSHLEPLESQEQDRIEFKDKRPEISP
# Outline: as §1
# [16] = molecular target: T11, ELF5 (Homo sapiens, UniProt Q9UKW6-2 1-255); conditions: protein: recombinant; tags: N-terminal GST; dsDNA, one strand shown
# T11 sequence: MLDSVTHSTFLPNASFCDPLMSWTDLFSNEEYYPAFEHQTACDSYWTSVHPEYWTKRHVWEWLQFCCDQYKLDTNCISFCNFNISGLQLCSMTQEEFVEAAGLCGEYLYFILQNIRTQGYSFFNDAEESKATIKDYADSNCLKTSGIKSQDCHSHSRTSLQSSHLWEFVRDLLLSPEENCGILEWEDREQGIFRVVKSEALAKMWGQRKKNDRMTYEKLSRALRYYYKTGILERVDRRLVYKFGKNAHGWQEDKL
# Outline: as §1
# [17] = molecular target: T12, ETV3 (Homo sapiens, UniProt P41162-2 1-143); conditions: protein: recombinant; tags: N-terminal GST; dsDNA, one strand shown
# T12 sequence: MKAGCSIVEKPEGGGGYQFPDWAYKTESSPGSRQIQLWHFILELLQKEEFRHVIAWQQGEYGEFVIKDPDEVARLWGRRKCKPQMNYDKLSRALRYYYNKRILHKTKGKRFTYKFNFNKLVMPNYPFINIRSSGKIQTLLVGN
# Outline: as §1
# [18] = molecular target: ETV6 (Homo sapiens, UniProt P41212 1-452); conditions: protein: recombinant; tags: N-terminal GST; dsDNA, one strand shown
# Outline: as §1
# Chain of ETV5 (P41161 whole entry): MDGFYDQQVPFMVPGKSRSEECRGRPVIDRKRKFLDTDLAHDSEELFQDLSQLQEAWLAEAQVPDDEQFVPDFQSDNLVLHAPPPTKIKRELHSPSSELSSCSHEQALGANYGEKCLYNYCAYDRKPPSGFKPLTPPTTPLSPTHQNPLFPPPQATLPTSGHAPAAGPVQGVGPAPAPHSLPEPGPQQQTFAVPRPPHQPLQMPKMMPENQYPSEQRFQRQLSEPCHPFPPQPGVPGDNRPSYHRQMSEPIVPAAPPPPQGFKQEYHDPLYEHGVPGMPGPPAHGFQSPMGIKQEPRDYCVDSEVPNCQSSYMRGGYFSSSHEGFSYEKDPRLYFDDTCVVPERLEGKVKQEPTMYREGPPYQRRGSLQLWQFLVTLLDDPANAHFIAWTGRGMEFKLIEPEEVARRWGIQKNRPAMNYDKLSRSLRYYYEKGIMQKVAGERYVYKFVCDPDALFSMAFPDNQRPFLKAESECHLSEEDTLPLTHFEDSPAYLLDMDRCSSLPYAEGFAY
# Chain of CRX (O43186 whole entry): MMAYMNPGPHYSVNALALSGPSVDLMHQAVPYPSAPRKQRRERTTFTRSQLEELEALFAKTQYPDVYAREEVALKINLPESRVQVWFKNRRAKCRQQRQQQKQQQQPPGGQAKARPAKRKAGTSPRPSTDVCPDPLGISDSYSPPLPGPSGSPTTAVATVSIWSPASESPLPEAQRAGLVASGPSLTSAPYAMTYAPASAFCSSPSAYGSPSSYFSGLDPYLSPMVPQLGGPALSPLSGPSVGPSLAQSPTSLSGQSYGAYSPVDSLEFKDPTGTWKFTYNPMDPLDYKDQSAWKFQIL
# Chain of ETV6 (P41212 whole entry): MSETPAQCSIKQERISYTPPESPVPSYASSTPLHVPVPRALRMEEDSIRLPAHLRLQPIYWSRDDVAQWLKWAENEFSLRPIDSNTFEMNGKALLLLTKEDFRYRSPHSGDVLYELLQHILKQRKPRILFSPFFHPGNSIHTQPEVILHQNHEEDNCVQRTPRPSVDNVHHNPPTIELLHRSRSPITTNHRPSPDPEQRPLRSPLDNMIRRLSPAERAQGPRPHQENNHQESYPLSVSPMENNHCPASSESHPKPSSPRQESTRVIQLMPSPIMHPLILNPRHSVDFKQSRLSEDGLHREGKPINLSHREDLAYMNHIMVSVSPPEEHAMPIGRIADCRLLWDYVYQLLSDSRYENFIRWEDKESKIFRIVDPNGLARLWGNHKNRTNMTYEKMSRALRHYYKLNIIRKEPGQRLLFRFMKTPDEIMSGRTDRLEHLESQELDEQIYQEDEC
# Chain of ELF4 (Q99607 whole entry): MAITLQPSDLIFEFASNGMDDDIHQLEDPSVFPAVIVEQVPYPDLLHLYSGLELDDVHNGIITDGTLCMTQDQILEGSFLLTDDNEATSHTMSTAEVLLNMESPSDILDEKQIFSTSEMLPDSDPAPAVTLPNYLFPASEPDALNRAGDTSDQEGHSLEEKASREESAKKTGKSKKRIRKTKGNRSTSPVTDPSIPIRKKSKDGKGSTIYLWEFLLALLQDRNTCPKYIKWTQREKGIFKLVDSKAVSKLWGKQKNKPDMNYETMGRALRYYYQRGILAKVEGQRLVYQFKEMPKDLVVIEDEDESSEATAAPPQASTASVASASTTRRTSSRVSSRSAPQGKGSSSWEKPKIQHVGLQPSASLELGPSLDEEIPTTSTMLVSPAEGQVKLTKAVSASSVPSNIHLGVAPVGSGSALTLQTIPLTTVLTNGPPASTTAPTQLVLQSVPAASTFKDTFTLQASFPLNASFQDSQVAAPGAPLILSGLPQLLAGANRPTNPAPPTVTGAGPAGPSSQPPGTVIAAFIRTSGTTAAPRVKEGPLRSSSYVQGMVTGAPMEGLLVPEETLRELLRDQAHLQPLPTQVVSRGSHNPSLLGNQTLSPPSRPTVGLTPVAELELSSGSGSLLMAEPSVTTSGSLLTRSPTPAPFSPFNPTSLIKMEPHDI
# Chain of HSF1 (Q00613 whole entry): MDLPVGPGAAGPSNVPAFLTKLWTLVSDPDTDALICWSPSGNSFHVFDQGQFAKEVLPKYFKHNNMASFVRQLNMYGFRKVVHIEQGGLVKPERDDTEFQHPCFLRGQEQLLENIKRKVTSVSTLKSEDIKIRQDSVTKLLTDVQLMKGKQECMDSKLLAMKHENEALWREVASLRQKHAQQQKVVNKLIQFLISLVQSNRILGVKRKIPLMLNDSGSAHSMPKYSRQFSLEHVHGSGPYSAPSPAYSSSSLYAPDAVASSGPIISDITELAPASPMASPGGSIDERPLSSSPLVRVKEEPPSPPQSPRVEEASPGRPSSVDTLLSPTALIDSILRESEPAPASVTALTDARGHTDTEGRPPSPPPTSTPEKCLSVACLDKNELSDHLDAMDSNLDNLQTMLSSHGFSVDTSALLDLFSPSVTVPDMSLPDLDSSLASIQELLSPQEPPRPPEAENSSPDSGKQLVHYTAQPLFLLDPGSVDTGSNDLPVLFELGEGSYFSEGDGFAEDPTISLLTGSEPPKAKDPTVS
# Chain of ETV1 (P50549 whole entry): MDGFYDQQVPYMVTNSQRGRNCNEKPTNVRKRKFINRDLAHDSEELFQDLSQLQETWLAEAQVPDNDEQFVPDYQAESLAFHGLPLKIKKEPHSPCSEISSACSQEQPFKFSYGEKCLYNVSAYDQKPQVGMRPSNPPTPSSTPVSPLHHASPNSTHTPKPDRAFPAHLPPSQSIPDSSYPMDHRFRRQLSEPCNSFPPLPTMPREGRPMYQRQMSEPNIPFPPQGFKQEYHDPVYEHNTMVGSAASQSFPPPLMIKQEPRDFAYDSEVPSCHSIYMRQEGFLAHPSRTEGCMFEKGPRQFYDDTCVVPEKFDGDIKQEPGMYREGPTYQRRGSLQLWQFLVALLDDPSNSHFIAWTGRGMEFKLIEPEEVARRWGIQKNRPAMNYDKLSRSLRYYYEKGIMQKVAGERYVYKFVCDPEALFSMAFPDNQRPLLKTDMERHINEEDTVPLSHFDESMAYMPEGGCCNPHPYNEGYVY
sequence,measurement,setting,value
ACGACT,binding signal,[1],"1.28 fold enrichment (6-mer frequency, TF over GST control)"
same,binding signal,[2],"1.15 fold enrichment (6-mer frequency, TF over GST control)"
same,binding signal,[3],"1.2 fold enrichment (6-mer frequency, TF over GST control)"
same,binding signal,[4],"1.26 fold enrichment (6-mer frequency, TF over GST control)"
same,binding signal,[5],"1.23 fold enrichment (6-mer frequency, TF over GST control)"
same,binding signal,[6],"1.39 fold enrichment (6-mer frequency, TF over GST control)"
same,binding signal,[7],"1.27 fold enrichment (6-mer frequency, TF over GST control)"
same,binding signal,[8],"1.11 fold enrichment (6-mer frequency, TF over GST control)"
same,binding signal,[9],"1.19 fold enrichment (6-mer frequency, TF over GST control)"
same,binding signal,[10],"1.29 fold enrichment (6-mer frequency, TF over GST control)"
same,binding signal,[11],"1.15 fold enrichment (6-mer frequency, TF over GST control)"
same,binding signal,[12],"1.28 fold enrichment (6-mer frequency, TF over GST control)"
same,binding signal,[13],"1.28 fold enrichment (6-mer frequency, TF over GST control)"
same,binding signal,[14],"1.19 fold enrichment (6-mer frequency, TF over GST control)"
same,binding signal,[15],"1.17 fold enrichment (6-mer frequency, TF over GST control)"
same,binding signal,[16],"1.23 fold enrichment (6-mer frequency, TF over GST control)"
same,binding signal,[17],"1.22 fold enrichment (6-mer frequency, TF over GST control)"
same,binding signal,[18],"1.17 fold enrichment (6-mer frequency, TF over GST control)"
